Compound activity (PubChem)
SENP8 block-1: SENP8 protease inhibition. Q96LD8. purified SENP8, Z-RLRGG-aminoluciferin cleavage, luminescence. inhibition, % at 10 µM. actives 1.2% (n = 330,000); in the data active = inhibition above about 50%
Target sequence (Q96LD8 whole entry, looked up): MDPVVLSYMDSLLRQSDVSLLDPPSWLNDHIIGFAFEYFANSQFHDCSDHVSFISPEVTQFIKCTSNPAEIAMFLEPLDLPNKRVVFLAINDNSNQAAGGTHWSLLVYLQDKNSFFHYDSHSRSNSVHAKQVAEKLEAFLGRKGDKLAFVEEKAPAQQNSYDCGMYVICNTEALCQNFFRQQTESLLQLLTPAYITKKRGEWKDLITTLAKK
SENP6 inh: blocks the human protease SENP6; Recombinant SENP6 catalytic domain, aminoluciferin luminescence; inhibition, % at 10 µM; actives 1.8% (n = 330,000); AID 2599;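 active = inhibition above about 50% at the single tested dose, limit read from the data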;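 note: plate controls were DMSO wells with enzyme for no effect and DMSO wells lacking enzyme for full effect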
SENP7 block: inhibitors of human SENP7 protease; Q9BQF6; recombinant SENP7, Z-RLRGG-aminoluciferin luminescence, 40 min; inhibition, % at 5 µM; actives 1.5% (n = 330,000);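 active = inhibition above about 50% at the single test dose, limit read from the data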;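 note: plate controls were DMSO with enzyme for no effect and no enzyme buffer wells for full effect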
SENP8 block-2: inhibitors of human SENP8 protease. recombinant SENP8, Nedd8 substrate fluorescence. Q96LD8. AID 602440. inhibition, % at 20 µM. actives 0.64% (n = 360,000); in the data active = inhibition mostly above about 40%, no sharp cut-off; inactive = mostly below about 27%
HSP90 refold inh: blocks HSP90-mediated luciferase refolding in reticulocyte lysate; Rabbit reticulocyte lysate, luciferase refolding luminescence, 3 h; actives 0.91% (n = 290,000); inhibition, % at 5.6 µM;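 active = inhibition above the screen-wide mean plus 3 SD, computed separately per campaign, cut at about 16% in these data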;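 note: 0% = DMSO wells and 100% = 60 µM geldanamycin wells; inhibitors lower the luminescence because luciferase stays unfolded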
SENP8 conf: confirmation of human SENP8 protease inhibitors; shares compounds with SENP7 block; Recombinant SENP8, Z-RLRGG-aminoluciferin luminescence, 60 min; inhibition, % at 12.5 µM; actives 40% (n = 6,200); AID 488912;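 active = mean inhibition across replicates above about 50%, limit read from the data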
SENP6 conf: human SENP6 inhibition, confirmed. shares compounds with SENP7 block. recombinant SENP6, Z-RLRGG-aminoluciferin luminescence. inhibition, % at 12.5 µM. actives 58% (n = 6,200)
SENP7 conf: confirmation of human SENP7 protease inhibitors; shares compounds with SENP7 block; recombinant SENP7, Z-RLRGG-aminoluciferin luminescence, 40 min; inhibition, % at 12.5 µM; actives 69% (n = 6,200); AID 488917
Casp3 select: caspase-3 inhibition (SENP selectivity assay); shares compounds with SENP7 block; purified caspase-3, Z-DEVD-aminoluciferin luminescence, 60 min; inhibition, % at 12.5 µM; actives 60% (n = 6,200);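 active = mean inhibition above about 50%, limit read from the data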;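 note: plate controls were enzyme with DMSO for no effect and wells without caspase-3 for full effect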
Target sequence (P42574 28-227 limits assumed): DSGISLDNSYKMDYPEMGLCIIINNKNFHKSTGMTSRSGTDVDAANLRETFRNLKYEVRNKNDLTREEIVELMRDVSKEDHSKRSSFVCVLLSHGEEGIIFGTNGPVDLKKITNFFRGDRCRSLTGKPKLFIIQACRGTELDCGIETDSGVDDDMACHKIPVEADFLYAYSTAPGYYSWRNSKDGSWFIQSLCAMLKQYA
Luc interf: luminescence interference (SENP counter-screen); shares compounds with SENP7 block; AID 488919; Pre-incubated SENP8/Z-RLRGG-aminoluciferin, luciferase luminescence interference; inhibition, % at 12.5 µM; actives 39% (n = 6,200);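 active = mean inhibition above about 50% when retested at one dose, limit read from the data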;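 note: plate controls were DMSO wells with completed reaction for no effect and substrate without enzyme for full effect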
Active calls of the source: *; x = no result shown. Hits are enriched below; roughly 2.7% of the tested compounds scored in any of these assays.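 Rule for the calls, unless noted: active = mean inhibition above about 50% in the one-dose retest (limit read from the data); inactive = the rest.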

SMILES	SENP8 block-1	SENP6 inh	SENP7 block	SENP8 block-2	HSP90 refold inh	SENP8 conf	SENP6 conf	SENP7 conf	Casp3 select	Luc interf
O=C(NNC(=O)c1ccccc1[N+](=O)[O-])c1cnccn1	0	-7	82*	18	2	-9	-6	-5	7	1
Cc1ccc(-n2c(C)cc(C(=O)COC(=O)c3c(C)noc3C)c2C)cc1	45	68*	52*	16	-2	52*	58*	82*	59*	32
Cc1nnsc1C(=O)N/N=C/c1ccc(OC(F)(F)F)cc1	4	-21	55*	-9	1	16	17	28	24	11
O=C(/C=C\Nc1ccc(Br)cc1)c1cccnc1	57*	83*	66*	-383	-6	66*	64*	83*	71*	41
O=C(Nc1cccnc1Cl)c1noc2c1CCc1ccccc1-2	-5	31	65*	15	3	3	7	24	20	7
Cn1nc(C(=O)Nc2ccc3c(c2)OCCO3)cc1C(=O)O	40	56*	66*	6	0	56*	54*	86*	85*	64*
O=C(Nc1nc2ccccc2c2nc3ccccc3n12)c1ccc(F)cc1	3	-5	-1	x	1	x	x	x	x	x
CSc1ccccc1NC(=O)Nc1cccc(Cl)c1	67*	83*	80*	3	1	83*	80*	95*	53*	73*
COc1ccccc1COC(=O)c1cccc(S(=O)(=O)N2CCCC2)c1	2	-7	-6	5	x	x	x	x	x	x
COc1ccccc1C=NN=C(N)C(N)=NN=Cc1ccccc1OC	x	x	x	7	x	x	x	x	x	x
CCOC(=O)c1cnn(-c2ncnc3c2oc2ccccc23)c1N	9	16	73*	15	x	2	8	32	44	12
O=C(NNC(=S)Nc1ccccc1Cl)c1ccccc1	56*	65*	91*	1	-1	16	22	28	28	34
Cc1ccc(/C=C2\Sc3ccccc3C2=O)s1	89*	94*	96*	-224	-2	16	86*	94*	67*	65*
Cc1ccc(N=Cc2c(C)[nH]n(-c3nc4ccccc4[nH]3)c2=O)cc1	86*	94*	95*	14	0	88*	55*	94*	95*	90*
c1coc(CNc2nc3ccccc3s2)c1	17	58*	43	12	12	23	23	70*	55*	41
Cc1ccc(CSc2ccc(-c3ccco3)nn2)cc1	-1	84*	68*	0	-1	33	77*	96*	69*	30
Cc1ccccc1N=CC1=C(O)c2ccccc2C1=O	93*	98*	102*	40*	10	94*	98*	102*	97*	54*
Clc1ccc2ncc(-c3nnnn3-c3ccccc3)c(-c3ccccc3)c2c1	-11	-8	-3	18	0	x	x	x	x	x
CC1CCN(CCCn2c(=S)[nH]c3ccc(N4CCOCC4)cc3c2=O)CC1	0	4	9	-252	-3	x	x	x	x	x
O=C(Nc1ccc2c(c1)OCO2)c1ccc(COc2ccc3c(c2)CCC3)o1	24	54*	-5	6	11	16	30	37	14	20
Cc1ccn(-c2ccc(NC(=O)c3cccs3)cc2)n1	74*	85*	80*	5	2	78*	76*	94*	88*	82*
CC1=NN(c2ccccc2)C(=O)/C1=C/c1ccc(-c2ccc(C)c(C(=O)O)c2)o1	12	18	3	x	x	x	x	x	x	x
O=C(Nc1ccc(S(=O)(=O)Nc2ncccn2)cc1)c1nn(Cc2ccccc2)c(=O)c2ccccc12	66*	85*	17	2	3	4	17	26	36	9
O=C(NCC(=O)N1CC=C(c2ccccc2)CC1)c1ccc(OC(F)F)cc1	-1	9	5	-8	x	x	x	x	x	x
O=C(OCc1cc(=O)n2c(n1)sc1ccccc12)c1ccc(O)cc1O	-1	4	9	-136	5	x	x	x	x	x
SMILES	SENP8 block-1	SENP6 inh	SENP7 block	SENP8 block-2	HSP90 refold inh	SENP8 conf	SENP6 conf	SENP7 conf	Casp3 select	Luc interf
O=C(CCCOc1ccc(Cl)cc1Cl)Nc1ccccc1C(=O)O	71*	86*	0	-3	-2	83*	82*	90*	64*	82*
COc1cccc(-n2cc(-c3ccc(F)cc3)[nH]c2=S)c1	10	67*	77*	12	5	22	20	7	3	5
COc1ccc(-c2cc(C(F)(F)F)n3nc(C(=O)NCCN4CCOCC4)cc3n2)cc1	-5	10	5	-442	4	x	x	x	x	x
Nc1ccccc1C(=O)Nc1nccs1	-11	-5	-1	-379	-4	x	x	x	x	x
Cc1noc(C)c1C(=O)Nc1nc2ccc(S(C)(=O)=O)cc2s1	38	66*	62*	-183	2	60*	56*	85*	85*	62*
COc1ccc(/C=N/NC(=O)CNC(=O)/C=C/c2ccco2)cc1OC	5	1	-1	-2	3	x	x	x	x	x
CC(c1ccccc1)C1CC(=O)N(c2cc(Cl)ccn2)C1=O (stereo not drawn)	-10	-1	-9	38	6	x	x	x	x	x
CCOC(=O)c1ccc(N/C(=N\S(=O)(=O)c2ccc(F)cc2F)c2ccccc2)cc1	3	17	4	10	0	x	x	x	x	x
COCCSc1nnc(NC(=O)c2ccco2)s1	-8	-14	92*	-15	-7	-2	-3	-3	19	4
CCOc1ccc(S(=O)(=O)Nc2ccc(C(=O)N/N=C/c3c(C)nn(-c4ccccc4)c3N3CCCC3)cc2)cc1	-8	-3	-8	-116	8	x	x	x	x	x
CN(CC(=O)Nc1cccc(F)c1)C(=O)c1ccc2c(c1)OCCO2	16	19	3	11	x	x	x	x	x	x
O=C(NCCCn1ccnc1)C(=O)NCC1OCCN1S(=O)(=O)c1ccc(Br)cc1 (stereo not drawn)	-4	0	-6	1	0	x	x	x	x	x
COc1ccc(Cn2cc(CN3CC(N(C)C)CS3(=O)=O)nn2)cc1 (stereo not drawn)	x	x	x	8	x	x	x	x	x	x
